Measurements taken from PubChem BioAssay AID2599 (Sanford-Burnham Center for Chemical Genomics, 2010).
About 5,800 (1.8%) of roughly 330,000 compounds were called active. This is one part of a sample in which actives are shown more often than they occur. Unmarked numbers belong to inactive results.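 Rule for the calls: active = inhibition above about 50% at the single tested dose (limit read from the data); inactive = the rest.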

Each molecule was assayed against Sentrin-specific protease 6 (Homo sapiens) (UniProt Q9GZR1) (assay: SENP6 protease inhibitors, primary screen, biochemical, luminescence, uHTS (AID 2599;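 note: plate controls were DMSO wells with enzyme for no effect and DMSO wells lacking enzyme for full effect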)). Details: Recombinant SENP6 catalytic domain, aminoluciferin luminescence; at 10 µM; active compounds read high.
Sentrin-specific protease 6 (Homo sapiens), sequence (Q9GZR1 628-1112 limits assumed): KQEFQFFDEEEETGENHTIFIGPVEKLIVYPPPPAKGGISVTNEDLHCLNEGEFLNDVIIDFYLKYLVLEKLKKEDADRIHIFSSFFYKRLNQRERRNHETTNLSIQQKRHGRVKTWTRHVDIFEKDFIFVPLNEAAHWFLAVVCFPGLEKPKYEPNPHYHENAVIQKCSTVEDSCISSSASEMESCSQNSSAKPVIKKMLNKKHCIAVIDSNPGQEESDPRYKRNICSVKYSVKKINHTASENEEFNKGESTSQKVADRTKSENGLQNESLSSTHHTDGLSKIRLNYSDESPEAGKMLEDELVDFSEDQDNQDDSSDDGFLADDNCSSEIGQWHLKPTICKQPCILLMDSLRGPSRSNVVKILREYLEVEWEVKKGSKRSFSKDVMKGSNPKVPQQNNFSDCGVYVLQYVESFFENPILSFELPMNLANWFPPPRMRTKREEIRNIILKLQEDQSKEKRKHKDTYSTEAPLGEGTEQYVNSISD
With `COc1cc(/C=N/NC(=O)CCc2n[nH]c(=O)[nH]c2=O)ccc1O` the inhibition was -10.3%. With `Nc1ccccc1/C=N\N=C/c1ccccc1N` the inhibition was 60.6% (active). `COc1ccccc1CCNC(=O)CSc1nnc2ccc(-c3cccnc3)nn12` was tested, and the inhibition was 17%. For `CCCOc1ccc(NC(=O)CC2C(=O)N(C)C(=S)N2Cc2ccc3c(c2)OCO3)cc1` (stereo not given), the inhibition was -5.66%. Molecule `O=C(c1ccc(F)cc1)c1cn(Cc2ccc(F)cc2)c2cc3c(cc2c1=O)OCCO3` has an inhibition of -4.67%. Molecule `COc1cc(/C=C/C(=O)OCC(=O)NC(=O)NCc2ccccc2)ccc1OCC#N` has an inhibition of -0.36%. Work on `COc1ccc(-n2nnnc2CNC(=O)c2ccc3ccccc3c2)cc1` yielded an inhibition of -6.42%. Molecule `CNC(=O)c1sc(NCc2ccccc2OC)nc1C` has an inhibition of 8.32%. With `CCc1ccc2oc(-c3ccc(N)cc3)nc2c1` the inhibition was 96.1% (active). For `Cc1[nH]n(-c2ccc([N+](=O)[O-])cc2)c(=O)c1C=NCCN1CCN(C(=O)c2ccccc2F)CC1`, the inhibition was 87% (active). `CCOC(=O)Cc1csc(SCC(=O)NC(C)C23CC4CC(CC(C4)C2)C3)n1` (stereo not given) was tested, and the inhibition was -13.9%. `CC(C)(C)NC(=O)Cn1c(SCC(=O)Nc2nccs2)nc2ccccc21` showed an inhibition of 1.04%. For `COc1cc(OC)c(NC(=O)C2CCCN2C(=O)OCc2ccccc2)cc1Cl` (stereo not given), the inhibition was -8.31%. `C=CCNC(=S)N1CCN(CCN=Cc2c(C)[nH]n(-c3ccc([N+](=O)[O-])cc3)c2=O)CC1` gave an inhibition of 1.69%. `CCc1nn(CCCN2CCN(c3cccc(Cl)c3)CC2)c(=O)n1CCOc1ccccc1` gave an inhibition of -12%. Work on `COc1ccccc1-n1c(-c2cc(-c3ccco3)[nH]n2)n[nH]c1=S` yielded an inhibition of 8.36%. `O=C(O)c1ccc2c(c1)C(=O)N(NC(=O)c1ccc(O)cc1)C2=O` was tested, and the inhibition was -2.08%. Molecule `CCNc1nc(SCCOc2ccccc2)nc(N(C)C)n1` has an inhibition of -7.75%. In the case of `CCN1C(=O)c2cccc3c(N)ccc1c23`, the inhibition is reported as 80.3% (active). For `Cc1nnc(CN(C)Cc2cn[nH]c2-c2ccc(-c3ccccc3)cc2)o1`, the inhibition was -1.7%. In the case of `CCc1noc(C)c1C(=O)Nc1nc2ccc(OC)cc2s1`, the inhibition is reported as 59.6% (active). In the case of `COc1cccc(C(=O)CC(=O)C(=O)Nc2ccc([N+](=O)[O-])cc2C)c1`, the inhibition is reported as 3.79%. `COc1ccccc1OCC(=O)O/N=C(\N)c1ccccn1` gave an inhibition of 13.8%. Work on `O=[N+]([O-])c1ccc(N/N=C2/CCCCC2c2ccccn2)c([N+](=O)[O-])c1` (stereo not given) yielded an inhibition of -14.2%. Molecule `CCCN1CC=C2C(C#N)=C(N)C(C#N)(C#N)C(c3cc(OC)ccc3OC)C2C1` (stereo not given) has an inhibition of 0.193%. Molecule `O=C(CSc1nc2[nH]ncc2c(=O)[nH]1)Nc1ccc(F)cc1` has an inhibition of -4.08%. Work on `Cc1ccc2nc(/C(C#N)=C\c3ccc(OC(=O)c4cccs4)cc3)[nH]c2c1` yielded an inhibition of -7.94%. With `O=C(O)/C=C/C(=O)NNc1ccc([N+](=O)[O-])cc1` the inhibition was 82.9% (active). `FC(F)(F)c1ccnc(Oc2ccc(C3=NCCS3)cc2)c1` was tested, and the inhibition was 74.8% (active). With `CCC(CO)Oc1cc(NC(=O)c2ccc(Cl)cc2)c2ncn(C(C)C)c2c1` (stereo not given) the inhibition was -20.3%. Work on `Cc1nnc(SCC(=O)Nc2ccc(S(=O)(=O)Nc3ccc(Cl)nn3)cc2)s1` yielded an inhibition of -2.31%. `CCCCCc1ccc(-c2ccc(C(=O)O)cc2)nc1` was tested, and the inhibition was 95.9% (active). With `Cc1cc(Nc2cccc(C)c2C)n2ncnc2n1` the inhibition was -7.33%. `CCOC(=O)c1cnc2sccn2c1=O` showed an inhibition of -5.45%. Molecule `Cc1ccccc1C(=O)NC(=S)Nc1ccc(N2CCN(C(=O)c3ccccc3)CC2)cc1` has an inhibition of 2.96%. With `COc1ccc(C(CC(=O)c2ccccc2)S(=O)(=O)c2ccccc2)cc1` (stereo not given) the inhibition was 59.1% (active). With `O=[N+]([O-])c1ccc(N/N=C/c2ccccc2)cc1` the inhibition was 0.552%. In the case of `Cc1c(C(=O)Nc2ccccn2)oc2ccc(Br)cc12`, the inhibition is reported as 56.3% (active). In the case of `COc1ccc(C(=O)NCC(=O)N/N=C/c2ccc([N+](=O)[O-])s2)cc1OC`, the inhibition is reported as 48.9%. Molecule `O=C(COc1ccccc1)N1CCN=C1SCc1cccc(F)c1` has an inhibition of -16.4%. `O=C(Cc1ccc(S(=O)(=O)N2CCOCC2)s1)NCCC(c1ccccc1)c1ccccc1` was tested, and the inhibition was -9.6%. For `COc1ccc(/C=N/Nc2ccccc2C(=O)O)cc1`, the inhibition was 93.1% (active). With `Cc1cc(C)cc(NC(=O)N2CCCCCCC2)c1` the inhibition was -8.39%. In the case of `O=C(O)c1ccc(/C=N/Nc2nc(N3CCCCC3)nc(N3CCCCC3)n2)cc1`, the inhibition is reported as -7.28%. Work on `Cc1ccc(NC(=O)CN2CCc3ccccc3C2)cc1` yielded an inhibition of -1.22%. Work on `COc1ccc(-c2[nH]nc(-c3ccccc3)c2-c2nc3ccccc3[nH]2)cc1` yielded an inhibition of -1.01%. In the case of `O=C(Nc1ccc(F)cc1)c1cc2c(s1)CCCC2`, the inhibition is reported as 89% (active). `COC(=O)c1sc(NC(=O)c2ccc(OC)cc2OC)nc1C` was tested, and the inhibition was 74% (active). `CC(C)(C)n1nc2c(c1NC(=O)c1cc3ccccc3o1)CSC2` showed an inhibition of 2.49%. In the case of `CCOC(=O)c1cnc2[nH]c3ccccc3n2c1=O`, the inhibition is reported as 83% (active). `O=C(Cc1ccc(Cl)cc1)NCc1nc(-c2ccccc2)no1` was tested, and the inhibition was -9.63%. Molecule `CCN(CC)CCn1c(/N=C/c2cc(Br)ccc2O)nc2ccccc21` has an inhibition of 5.27%. In the case of `CC(C)C(=O)NCC(c1cccs1)S(=O)(=O)c1ccc(F)cc1` (stereo not given), the inhibition is reported as -1.5%. With `COC(=O)CCSc1nccn1Cc1ccccc1` the inhibition was -11%. In the case of `Cc1ccc(NC(=O)c2sccc2C)cc1[N+](=O)[O-]`, the inhibition is reported as 82.7% (active). In the case of `Cc1[nH]n(C)c(=O)c1N=Nc1ccc(S(C)(=O)=O)cc1`, the inhibition is reported as -4.33%. In the case of `Cc1cccc(NC(=O)/C=C/c2ccc3c(c2)OCO3)n1`, the inhibition is reported as 82.7% (active). `N#CC1=C(N)C(C#N)(C#N)[C@H](c2ccsc2)[C@H]2COCC=C12` gave an inhibition of -0.527%. `Clc1ccc(Nc2nc(-c3cccs3)cs2)nc1` gave an inhibition of 35.3%. `CCN(CC)c1ccc(C(=O)OCC(=O)c2ccco2)cc1` gave an inhibition of -14.3%. Work on `COc1ccc(OC)c2sc(NC(=O)C3COc4ccccc4O3)nc12` (stereo not given) yielded an inhibition of -3.77%. For `CN(C)c1ccc(-c2nnc(-c3cccnc3)o2)cc1`, the inhibition was 14.7%. `O=C(OCc1ccc(Br)cc1)c1cccc(-c2nnc(-c3ccccc3)o2)c1` showed an inhibition of -4%. For `COc1ccc(S(=O)(=O)NCC(=O)NC2CC2)cc1OC`, the inhibition was -8.69%. `Cc1ccc(NC(=O)c2ccn(C(=O)Nc3ccccc3)n2)c(C)c1` was tested, and the inhibition was 8.66%. In the case of `Cc1nn(C)c(C)c1NS(=O)(=O)c1ccc(OC(F)(F)F)cc1`, the inhibition is reported as 5.85%. Molecule `Cc1ccc(O)c(CCc2ccccc2)n1` has an inhibition of 8.36%. `NS(=O)(=O)c1ccc(-c2ccc(/C=C3\SC(=O)NC3=O)o2)cc1` showed an inhibition of -21.1%. In the case of `COC(=O)c1sccc1NC(=O)CC1C(=O)NCCN1C(=O)Nc1ccc(F)cc1F` (stereo not given), the inhibition is reported as -25.4%. For `Cc1cccc(NC(=O)c2cccnc2Cl)n1`, the inhibition was 24.9%. Molecule `CCOc1ccc(N/C=C/C(=O)c2cc(OC)c(OC)c(OC)c2)cc1` has an inhibition of -7.87%. `COc1cccc(C(=O)c2cc3ccc(O)cc3oc2=O)c1` was tested, and the inhibition was 101% (active). `CC1(c2ccc(Cl)cc2)NC(=O)N(CC(=O)c2ccc3c(c2)OCO3)C1=O` (stereo not given) showed an inhibition of -6.26%. `O=C(CC(c1ccccc1)c1ccccc1)NCC(O)c1ccc([N+](=O)[O-])cc1` (stereo not given) was tested, and the inhibition was -31.1%. In the case of `CCOC(=O)C1(Cc2ccccc2C)CCCN(C(=O)CCc2c(C)noc2C)C1` (stereo not given), the inhibition is reported as 9.37%. Molecule `O=C(O)CC(Cn1cnnn1)c1ccccc1` (stereo not given) has an inhibition of -0.459%. `COc1cc(NC(=O)COC(=O)c2ccc([N+](=O)[O-])s2)cc(OC)c1OC` was tested, and the inhibition was 68.2% (active). `COC(=O)c1ccccc1NC(=O)C1(S(=O)(=O)c2ccc(Cl)cc2)CC1` showed an inhibition of 16.9%. Work on `CCOc1ccccc1NC(=O)Cn1nnc(C(=O)NCc2cccs2)c1N` yielded an inhibition of 10.8%. In the case of `CCc1c(C)nc2c(-c3ccccc3)c(C)nn2c1Nc1ccc(NC(C)=O)cc1`, the inhibition is reported as -6.24%. For `CC(Sc1ccccc1F)C(=O)Nc1cccc(S(=O)(=O)N2CCOCC2)c1` (stereo not given), the inhibition was -4.45%. `COC(=O)c1scc(C)c1NC(=O)CSc1ccc(Cl)cc1` gave an inhibition of -3.94%. `C=CCC[C@H](Cc1ccc(F)cc1)C(=O)OC[C@H](C)NC(=O)[C@H](CC=C)CC(=O)N(CCO)Cc1ccccc1` was tested, and the inhibition was -7.07%. Molecule `O=C(Nc1ccncc1)c1ccccc1[N+](=O)[O-]` has an inhibition of -15.3%. With `COc1ccc(OC)c(-c2csc(-c3cccs3)n2)c1` the inhibition was -21.1%. Molecule `CN(Cc1nc2ccccc2s1)C(=O)c1ccc(F)cc1` has an inhibition of 2.3%. With `CCN(C(=O)CSc1cccc[n+]1[O-])c1ccccc1` the inhibition was -15.1%. Molecule `O=C(Nc1ccc(-c2ccc3nncn3n2)cc1)C1CCCCC1` has an inhibition of -18.8%. Work on `O=c1ccc2cc(S(=O)(=O)Nc3ccccc3F)ccc2o1` yielded an inhibition of 16.4%. `Cc1cc2nc(SCCN3CCOCC3)[nH]c2cc1C` showed an inhibition of 1.61%. With `O=C(c1ccc2nc(N3CCOCC3)sc2c1)N1CCN(c2ccc(Cl)cc2)CC1` the inhibition was -6.6%. Work on `COc1cc2ccccc2cc1C(=O)Nc1nc(C)c(C(C)=O)s1` yielded an inhibition of 16.4%. In the case of `Cn1c(-c2ccc(C(=O)c3ccccc3)s2)nc2ccccc21`, the inhibition is reported as 68.7% (active). `COc1ccc(C(=O)Nc2cc(C)c(NC(=O)c3ccccc3OC)cn2)cc1` gave an inhibition of 37.3%. For `Cc1ccc(F)c(NC(=O)CCc2ccccc2)c1`, the inhibition was 51.3% (active). In the case of `CCOC(=O)C1(Cc2cccc(OC)c2)CCCN(S(=O)(=O)c2cccnc2)C1` (stereo not given), the inhibition is reported as -9.47%. In the case of `COc1ccc(C(=O)/C=C/Nc2ccccn2)cc1`, the inhibition is reported as 97.2% (active). For `CC(=O)Nc1cccc(-c2csc(Nc3cccc(C)n3)n2)c1`, the inhibition was 91.9% (active). Molecule `CCc1nc2sc3c(Cl)ncnc3c2c2c1CCCC2` has an inhibition of -2.17%. In the case of `O=C1N/C(=C/c2cccs2)C(=O)N1Cc1ccc(F)cc1`, the inhibition is reported as -6.09%.
